Compound activity: PubChem, several laboratories
SKKanGAS inh = blocks kanamycin growth of S. pyogenes SKKanGAS strain; BacTiter-Glo, 6 h; inhibition, % at 7.5 µM; actives 1.3% (n = 300,000);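 active means mean replicate score, as percent of positive control median, at least 50; inconclusive means mean below 50 but one replicate at or above 50; inactive means mean and every replicate below 50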;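 further: strain carries kanamycin resistance gene driven by streptokinase promoter and grows in 40 µg/ml kanamycin; loss of luminescence reflects streptokinase promoter inhibition or plain growth inhibition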
TIM10 inh = TIM10 yeast growth inhibition | S. cerevisiae TIM10 strain growth, BacTiter-Glo luminescence, 24 h | inhibition, % at 10 µM | AID 463195 | actives 1.4% (n = 330,000);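 active means inhibition of 40% or more at the single tested concentration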;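 further: wild-type TIM10 isogenic control strain grown at permissive 25 °C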
tim10-1 inh = inhibits growth of tim10-1 mutant yeast; S. cerevisiae tim10-1 ts strain growth, BacTiter-Glo, 24 h; inhibition, % at 20 µM; actives 2.2% (n = 330,000);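 active means inhibition of at least 40%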;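 further: mutant grown at 25 °C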
PfHsp90 set2 = reduces growth (ATP signal) of yeast expressing P. falciparum Hsp90. S. cerevisiae expressing PfHsp90, BacTiter-Glo ATP, 48 h; yeast lacking PDR1 and PDR3 efflux regulators. AID 504621. inhibition, % at 9.4 µM. actives 0.32% (n = 310,000);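 active means every replicate shows inhibition above about 80%, whatever the replicate mean, limit read from the data; inconclusive means mean inhibition reaches the set limit but some replicate falls short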
Calb FLC = affects C. albicans growth with fluconazole. C. albicans CaCi-2 (fluconazole-resistant clinical isolate) + fluconazole, Alamar Blue growth, 48 h. growth inhibition, % (concentration not given with the values). actives 0.57% (n = 300,000). AID 1979;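 active means growth inhibition above about 58% in most replicates, limit read from the data, passing the limit was not always enough; inconclusive means exactly half the replicates above a set limit; inactive means most replicates below a set limit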;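 further: all wells also contain fluconazole at 8 µg/ml as a sub-toxic cotreatment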
tim23-1 inh = inhibits growth of tim23-1 mutant yeast. S. cerevisiae tim23-1 growth, BacTiter-Glo luminescence, 24 h. inhibition, % at 20 µM. actives 1.3% (n = 330,000);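 active means growth inhibition of the mutant yeast at or above 50%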;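 further: temperature-sensitive mutant grown at 25 °C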
tim10-1 confirm = tim10-1 yeast growth inhibition, confirmed; shares compounds with tim10-1 inh; S. cerevisiae tim10-1 ts strain growth, BacTiter-Glo, 24 h; inhibition, % at 20 µM; actives 56% (n = 7,400); AID 463213;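 active means inhibition of yeast growth at or above a set limit in either of two repeat tests at 20 µM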;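 further: tim10-1 mutant grown at permissive 25 °C to find synthetic lethal compounds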
A number is an active result. Hits are enriched below; roughly 4.7% of the tested compounds scored in any of these assays.

Cc1cc(-c2nc3ccccc3o2)c2ccccc2n1 was read as SKKanGAS inh inactive, TIM10 inh inactive, tim10-1 inh 41, Calb FLC inactive, tim23-1 inh inactive and tim10-1 confirm inactive.
Screening CC1CCCC2(C1)NC(=S)N(c1ccccc1)N2 (stereo unspecified) returned SKKanGAS inh inactive, TIM10 inh inactive, tim10-1 inh 55.1, PfHsp90 set2 inactive, Calb FLC inconclusive, tim23-1 inh inactive and tim10-1 confirm inactive.
For COCCCNC(=O)/C(C#N)=C/c1ccc(F)cc1 the results were SKKanGAS inh inactive, TIM10 inh inactive, tim10-1 inh 42, PfHsp90 set2 inactive, Calb FLC inactive, tim23-1 inh inactive and tim10-1 confirm inactive.
Cc1cc(Br)ccc1NC(=O)CN(C)C(=O)C1CCN(c2ncnc3sc(C)c(C)c23)CC1 was read as PfHsp90 set2 inactive.
Cc1ccc(C(=O)CN2CCN(c3ccccn3)CC2)c(C)c1 was read as SKKanGAS inh inactive, TIM10 inh inactive, tim10-1 inh inactive, PfHsp90 set2 inactive, Calb FLC inactive and tim23-1 inh inactive.
`CC(C)c1cc(NCC2CCCO2)n2c(nc3ccccc32)c1C#N` (stereo unspecified) gave SKKanGAS inh inactive, TIM10 inh inactive, tim10-1 inh 48, PfHsp90 set2 inactive, Calb FLC inactive, tim23-1 inh inactive and tim10-1 confirm 34.
Screening C/C(CC(=O)Nc1cccc(Cl)c1Cl)=N\NC(=O)c1ccccc1N returned SKKanGAS inh inactive, TIM10 inh inactive, tim10-1 inh 40.6, PfHsp90 set2 inactive, Calb FLC inactive, tim23-1 inh inactive and tim10-1 confirm inactive.
For Cc1cc(O)c2c(c1)C(=O)c1cc(O)cc(O)c1C2=O the results were SKKanGAS inh inactive, TIM10 inh inactive, tim10-1 inh 45.4, PfHsp90 set2 inactive, tim23-1 inh inactive and tim10-1 confirm inactive.
Screening CC(O)/C=C/c1ccc2ccccc2n1 (stereo unspecified) returned SKKanGAS inh inactive, TIM10 inh inactive, tim10-1 inh 49, PfHsp90 set2 inactive, Calb FLC inactive, tim23-1 inh inactive and tim10-1 confirm 35.
Screening Nc1cc2c(cc1C(=O)c1ccc(Cl)cc1)OCCO2 returned SKKanGAS inh inactive, TIM10 inh inactive, tim10-1 inh 41, PfHsp90 set2 inactive, Calb FLC inactive, tim23-1 inh inactive and tim10-1 confirm 33.
`Cc1ccc(NC2CCCN(C(=O)c3cc4ncccn4n3)C2)cc1C` (stereo unspecified) gave SKKanGAS inh inactive, TIM10 inh inactive, tim10-1 inh inactive, PfHsp90 set2 inactive, Calb FLC inactive and tim23-1 inh inactive.
For O=C(NCC1CCCO1)c1cnn2c(C(F)F)cc(C3CC3)nc12 (stereo unspecified) the results were SKKanGAS inh inactive, TIM10 inh inactive, tim10-1 inh inactive, PfHsp90 set2 inactive, Calb FLC inactive and tim23-1 inh inactive.
Screening COc1ccc(/C=C(\C#N)C(=O)C(C)(C)n2cncn2)cc1 returned SKKanGAS inh inactive, TIM10 inh inactive, tim10-1 inh inactive, PfHsp90 set2 inactive, Calb FLC inactive and tim23-1 inh inactive.
For CC1C(=O)N2CCCc3cc(NC(=O)COc4ccc(Cl)cc4)cc1c32 (stereo unspecified) the results were SKKanGAS inh inactive, TIM10 inh inactive, tim10-1 inh inactive, Calb FLC inactive and tim23-1 inh inactive.
`Cc1ccc(NS(=O)(=O)c2ccc(-c3cnc(C4CC4)o3)cc2)cc1` gave SKKanGAS inh inactive, TIM10 inh inactive, tim10-1 inh 40.4, PfHsp90 set2 inactive, Calb FLC inactive, tim23-1 inh inactive and tim10-1 confirm inactive.
Screening CC1CCc2nc(NC(=O)c3ccco3)sc2C1 (stereo unspecified) returned SKKanGAS inh inactive, TIM10 inh inactive, tim10-1 inh 45, PfHsp90 set2 inactive, Calb FLC inactive, tim23-1 inh inactive and tim10-1 confirm 31.
Nc1nc(N)nc(-c2cc(O)ccc2O)n1 was read as TIM10 inh inactive, tim10-1 inh inactive, PfHsp90 set2 inactive and tim23-1 inh inactive.
`Cc1ccc2cccc(OCCCOc3ccccc3F)c2n1` gave SKKanGAS inh inactive, TIM10 inh inactive, tim10-1 inh 43, PfHsp90 set2 inactive, Calb FLC inactive, tim23-1 inh inactive and tim10-1 confirm inactive.
`CCN=C1S/C(=C/c2ccc(-c3ccc(F)cc3)o2)C(=O)N1CC` gave SKKanGAS inh inactive, TIM10 inh inactive, tim10-1 inh 45, PfHsp90 set2 inactive, Calb FLC inactive, tim23-1 inh inactive and tim10-1 confirm 29.
Screening CCOCCCNC(=O)CCN1C(=O)c2ccccc2Sc2ncccc21 returned SKKanGAS inh inactive, TIM10 inh inactive, tim10-1 inh inactive, PfHsp90 set2 inactive, Calb FLC inactive and tim23-1 inh inactive.
Screening CC(/C=C1\SC(=S)N(NC(=O)c2ccccc2C)C1=O)=C\c1ccccc1 returned SKKanGAS inh inactive, TIM10 inh inactive, tim10-1 inh inactive, PfHsp90 set2 inactive, Calb FLC inactive and tim23-1 inh inactive.
CC(=O)Nc1ccc(C(=O)N/N=C/c2ccccc2OCc2ccccc2)cc1 was read as SKKanGAS inh inactive, TIM10 inh inactive, tim10-1 inh inactive, PfHsp90 set2 inactive, Calb FLC inactive and tim23-1 inh inactive.
Screening S=c1[nH]nc(-c2ccccc2)n1/N=C/c1ccc(-c2ccccc2Cl)o1 returned SKKanGAS inh inactive, TIM10 inh inactive, tim10-1 inh 44.7, PfHsp90 set2 inactive, Calb FLC inactive, tim23-1 inh inactive and tim10-1 confirm inactive.
`O=C(c1ccco1)N1CCN(c2ncnc3scc(-c4cccs4)c23)CC1` gave SKKanGAS inh inactive, TIM10 inh inactive, tim10-1 inh 46, PfHsp90 set2 inactive, Calb FLC inactive, tim23-1 inh inactive and tim10-1 confirm inactive.
Screening Cc1nn2cnnc2c(C)c1Cc1ccc(Cl)cc1 returned SKKanGAS inh inactive, TIM10 inh inactive, tim10-1 inh inactive, PfHsp90 set2 inactive, Calb FLC inactive and tim23-1 inh inactive.
COc1ccc(Nc2nc(N)nc(C(F)(F)F)n2)c(OC)c1 was read as SKKanGAS inh inactive, TIM10 inh inactive, tim10-1 inh inactive, PfHsp90 set2 inactive, Calb FLC inactive and tim23-1 inh inactive.
For Cc1ccccc1CN1CCN(c2nc3ccccc3s2)CC1 the results were SKKanGAS inh inactive, TIM10 inh inactive, tim10-1 inh 41.5, PfHsp90 set2 inactive, Calb FLC inactive, tim23-1 inh inactive and tim10-1 confirm inactive.
For O=C(O)C1C2CCC(C2)C1C(=O)NCCc1ccccc1 (stereo unspecified) the results were SKKanGAS inh inactive, TIM10 inh inactive, tim10-1 inh inactive, PfHsp90 set2 inactive, Calb FLC inactive and tim23-1 inh inactive.
